Compound activity as filed in PubChem BioAssay.
ssDAF-12 act – S. stercoralis DAF-12 activation, primary screen | HEK293 ssDAF-12/GRIP1 lit1-tk-luc reporter, luminescence; % of 3 µM dafachronic acid response | activation, % at 6.8 µM | 370,000 tested, 1% active | AID 652126;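 active = activation above the mean over all tested compounds plus 3 SD, cut at about 0.9% in these data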;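 also: 0% = DMSO-only wells and 100% = 3 µM delta7-dafachronic acid wells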
DAX1 inh-1 – DAX1 (NR0B1) inhibition, primary screen | HEK293T StAR-luciferase reporter, SF-1/DAX-1 repression relief | 370,000 tested, 1.1% active | inhibition, % at 6.8 µM | AID 652010;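 active = inhibition above the mean over all tested compounds plus 3 SD, cut at about 3.6% in these data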;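 also: 0% = DAX-1 cells with DMSO and 100% = cells lacking DAX-1 with DMSO; higher inhibition means more luminescence from relief of DAX-1 repression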
hgDAF-12 ag – activates the H. glycines DAF-12 receptor ligand-binding domain. 370,000 tested, 1.8% active. activation, % at 6.8 µM. HEK293 GAL4-hgDAF12 UAS-luciferase reporter, agonist luminescence; normalized to butyrate control;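 active = activation above a cutoff set at the mean of all screened compounds plus 3 SD, cut at about 10% in these data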;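 also: 0% = DMSO wells and 100% = sodium butyrate wells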
FXN GAA850 act – frataxin GAA850 promoter activation. activation, % at 6 µM. HEK293 lucGAA850 FXN promoter luciferase reporter, 24 h; percent of 10 µM SAHA response. 360,000 tested, 0.56% active;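 active = activation above the average of all compounds screened plus 3 SD, cutoff fixed separately per campaign, cut at about 7.5% in these data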;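 also: 0% = DMSO wells and 100% = 10 µM SAHA wells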
DAX1 inh-2 – inhibits human nuclear receptor DAX1; P51843; HEK293 Gal4-DAX1 luciferase reporter, luminescence; inhibition, % at 6.75 µM; 340,000 tested, 0.99% active;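 active = inhibition above the mean over all tested compounds plus 3 SD, cut at about 4.2% in these data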;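 also: 0% = DAX1-transfected cells with DMSO and 100% = empty-vector control cells with DMSO; inhibition shows as a rise in luminescence from relieved DAX1 repression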
Target sequence (P51843 207-470 limits assumed): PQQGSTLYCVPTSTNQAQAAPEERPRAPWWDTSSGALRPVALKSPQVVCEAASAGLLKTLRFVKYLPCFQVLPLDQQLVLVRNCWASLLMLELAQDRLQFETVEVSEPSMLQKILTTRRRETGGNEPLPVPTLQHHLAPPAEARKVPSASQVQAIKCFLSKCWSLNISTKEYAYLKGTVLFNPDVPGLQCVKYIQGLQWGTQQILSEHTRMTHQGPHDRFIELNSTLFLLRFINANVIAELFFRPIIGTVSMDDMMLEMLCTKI
hcDAF-12 act – activators of H. contortus DAF-12 nuclear receptor; activation, % at 6.8 µM; 370,000 tested, 1.4% active; HEK293 hcDAF-12 lit1-tk-luc reporter, luminescence; 0% DMSO, 100% Δ7-dafachronic acid;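 active = activation above the mean of all tested compounds plus 3 SD, cut at about 5.5% in these data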;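 also: 100% = response to 3 µM Δ7-dafachronic acid high control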
An asterisk follows results filed as active; . = no result given. An excerpt weighted towards active compounds, which were near 4.5% of everything screened.

SMILES	ssDAF-12 act	DAX1 inh-1	hgDAF-12 ag	FXN GAA850 act	DAX1 inh-2	hcDAF-12 act
Cc1nc(NC(=O)c2ccc(Br)o2)ccc1Br	-0.5	4.0*	5.3	3.8	0.1	3.6
COc1ccc(C2CC(C)(c3ccc(OC)cc3)Nc3ccccc3N2)cc1 (stereo unspecified)	-0.5	1.6	12.0*	4.4	1.4	5.7*
CCCCOCCCNC(=O)C[C@H]1C[C@@]2(C(=O)OCC)CCCC3=C2N(CCC3)C1=O	0.0	0.2	-1.0	.	.	-1.0
COc1ccc(OCc2nn3c(-c4ccccc4)nnc3s2)cc1	-1.9	-0.4	0.1	.	.	-2.4
CN(C)c1ccc(C(=O)NCCc2ccccc2-c2ccccc2CCC(=O)NCc2ccccc2)cc1	-1.6	0.5	1.5	.	.	-1.6
Cc1ccc(S(=O)(=O)NCC(=O)OCC(=O)Nc2ccccc2OC(F)F)cc1	-1.2	-0.1	-0.8	0.1	5.9*	-1.1
Cc1[nH]c2ccccc2c1/C=N/Nc1ccccc1[N+](=O)[O-]	0.9*	0.1	3.6	4.5	-0.4	5.0
Cc1ccc(-c2nn[nH]n2)cc1	1.1*	-0.1	0.9	-2.3	-0.9	4.3
O=C(NCCc1ccccc1)c1[nH]c(C(F)(F)F)nc1-c1ccccc1	1.2*	-1.1	-0.3	.	.	-1.6
Clc1ccc(-c2nc(-c3ccncc3)no2)c(Cl)c1	-0.9	0.2	7.9	1.9	4.9*	0.7
COc1ccc(C2=Nc3ccccc3N(C(=O)Cc3cc(OC)cc(OC)c3)C2C(=O)NC(C)(C)C)cc1 (stereo unspecified)	-1.0	-0.8	-2.9	.	.	-1.3
O=C(Cc1cnc2ncnn2c1)N1CCc2c([nH]c3ccccc23)C1c1ccccc1F (stereo unspecified)	1.7*	0.3	-2.6	0.1	-1.1	4.2
O=C(CSc1nnc(-c2ccccc2)n1-c1ccc(Cl)cc1)Nc1ccc(OCc2ccccc2)cc1	-1.2	-0.2	-0.8	.	.	1.4
C[C@H]1[C@@H](OC(=O)NCc2ccc(Cl)c(Cl)c2)CC[C@@]23CCCN2C(=O)CCC[C@@H]13	-2.1	.	-2.8	.	.	-3.3
COc1ccc(C2=[N+]([O-])C(C)(C)C(c3ccccc3)=N2)cc1	-0.9	0.0	0.0	2.0	-0.8	-2.1
C[C@H]1[C@@H](OC(=O)Nc2ccc(C(F)(F)F)cc2)CC[C@@]23CCCN2C(=O)CCC[C@@H]13	-1.0	.	0.9	.	.	-2.4
O=C(NCCc1c[nH]c2ccccc12)c1ccc2nc[nH]c2c1	-0.3	2.9	5.2	2.5	0.9	3.3
O=c1c2ccccc2ncn1-c1ccc([N+](=O)[O-])cc1Cl	-1.4	-0.4	-1.7	2.3	5.0*	-2.5
C/C(=N\N1CCN(Cc2ccc(Cl)cc2)CC1)c1ccc(F)cc1	-1.2	-0.7	-1.7	1.7	4.5*	4.4
c1cncc(Nc2nc(-c3ccncc3)cs2)c1	-1.4	-1.3	1.8	3.1	2.4	0.4
Cc1ccc(-c2nn(-c3ccccc3)cc2/C=N/NC(=O)c2ccncc2)o1	-0.8	1.2	8.8	3.0	1.4	2.2
O=[N+]([O-])c1cccc(C=NN2CCCCCC2)c1	-1.0	1.5	10.6*	5.3	1.4	2.6
CO[C@H]([C@H](C)/C=C/N(C)C=O)[C@@H](C)C(=O)CC[C@H](C)[C@H](O)[C@H](C)[C@H]1OC(=O)/C=C/C(C)=C/C[C@H](O)C[C@@H]2C=CC[C@@H](C[C@H](OC)[C@@H](C)[C@@H](OC)C[C@@H](OC)[C@@H]1C)O2	-2.3	.	-12.1	.	.	-3.4
CCCn1nnc(NC(=O)c2sc3ccccc3c2Cl)n1	-1.1	1.8	5.3	4.2	0.7	1.1
C=CCc1c(C)nc(-c2ccccc2)nc1N/N=C/c1ccccc1	-1.6	0.0	6.5	0.3	-0.9	0.6
SMILES	ssDAF-12 act	DAX1 inh-1	hgDAF-12 ag	FXN GAA850 act	DAX1 inh-2	hcDAF-12 act
c1cncc(CSc2ccc(-c3cccs3)nn2)c1	-1.2	-0.1	11.9*	4.5	0.6	1.7
COC(=O)c1cccc(Cn2ccc3ccc(-c4ccc5ccn(C(=O)c6ccc(C)cc6)c5c4)cc32)c1	-0.5	-0.8	-2.3	.	.	-0.2
CC1=NN(c2ccccc2)C(=O)C1C(=O)C(=O)Nc1ccc(F)cc1 (stereo unspecified)	-0.8	4.3*	10.7*	3.7	0.0	4.0
CC1CC(C)CN(c2oc(Cc3ccccc3)nc2C#N)C1 (stereo unspecified)	-1.7	0.0	-3.3	5.8	-0.7	-2.4
CSCC[C@H](NC(=O)OC(C)(C)C)C(=O)N1CCC(C(=O)N[C@@H](C)C(=O)NC(C)c2ccccc2)CC1 (stereo partly specified)	-1.6	-0.4	2.4	-0.4	8.3*	-1.8
CCc1ccc(C(=O)/C=C/Nc2ccc(S(=O)(=O)Nc3onc(C)c3C)cc2)cc1	0.4	1.5	11.4*	3.7	0.2	1.9
O=C(CN1CCOCC1)NN1CC(=O)N(c2ccc(Cl)cc2)CC1=O	-1.3	0.1	-0.5	0.1	5.6*	0.3
